CDC25B-CDK2 inh = human CDC25B-CDK2/CyclinA binding inhibition; P30305+P24941; HTRF CDC25B-CDK2/CyclinA binding, anti-His/anti-Flag; hits give high values; z-score (test concentration not listed); 94,000 compounds, 0.72% hits; AID 1259370; in the data active = z-score above about 3.2
TAR Tat displ = HIV-1 TAR-Tat binding disruption. HIV-1 TAR RNA, Tat peptide displacement FRET; hits give high values. z-score (no concentration beside the values). 100,000 compounds, 0.6% hits. AID 1259389; active = z-score of 3 or more in at least 2 runs
* marks the source's active call; other numbers are inactive results; x = not tested or not shown. A selection: hits, their analogues and other compounds. The true share with any hit is near 0.93%.

SMILES | CDC25B-CDK2 inh | TAR Tat displ
COc1ccc2ccccc2c1C1CC(=O)N2CN(Cc3ccccc3)CSC2=C1C#N (stereo not drawn) | 5.4* | 1.6
Cc1cc(C)c2nc(Nc3nc(C)c(C)c(=O)[nH]3)nc(C)c2c1 | 1.3 | x
Cc1ccc(-c2csc(-c3cc4c([nH]c3=O)CC(c3ccccc3)CC4=O)n2)cc1 (stereo not drawn) | -0.21 | -6.3
Nc1ccc(-c2nc3ccc(N)cc3s2)cc1 | -3.9 | 1.8
Cc1ccc(C(=O)Nc2ccc(S(=O)(=O)O)c3cc(S(=O)(=O)O)cc(S(=O)(=O)O)c23)cc1NC(=O)c1cccc(NC(=O)Nc2cccc(C(=O)Nc3cc(C(=O)Nc4ccc(S(=O)(=O)O)c5cc(S(=O)(=O)O)cc(S(=O)(=O)O)c45)ccc3C)c2)c1 | 4.7* | -11
Cc1[nH]c(=O)[nH]c(=O)c1S(=O)(=O)Nc1ccc2oc(-c3ccncc3)nc2c1 | x | 6.2*
Cc1cccc(CCNc2c(-c3ccc(C(C)C)cc3)c(=O)c2=O)c1 | x | -0.44
Cn1ccc2cc(S(=O)(=O)N3CCC(C(=O)NCCN4CCCCC4)CC3)ccc21 | x | 1.6
Nc1ccc(-c2nc3cc4sc(-c5ccc(N)cc5)nc4cc3s2)cc1 | 4.5* | 35*
CCOc1ccccc1-n1nnc(C(=O)O)c1C | 0.84 | 0.04
CCN(CC)c1ccc(C2c3c([nH][nH]c3=O)CC(C)(O)C2C(=O)OC)cc1 (stereo not drawn) | -1 | 1.8
COc1ccc2ccccc2c1C1CC(=O)N2CN(C3CCCCC3)CSC2=C1C#N (stereo not drawn) | 6.1* | -1.6
CN(CC1CCCO1)S(=O)(=O)c1ccc(C(=O)Nc2sc3c(c2C(N)=O)CCC3)cc1 (stereo not drawn) | x | 7.6*
CCc1nc(-c2csc(S(=O)(=O)N3CCC(C(=O)N4CCc5ccccc54)CC3)c2)no1 | x | 2.3
CC1=C(c2cccc(Cl)c2)S(=O)(=O)NC1=NC1CCC(C)CC1 (stereo not drawn) | -2 | 1.2
N#Cc1nc(/C=C/c2ccc(F)cc2)oc1N1CCOCC1 | -1.9 | -0.27
COc1cccc(C2CC(=O)N3CN(C4CCCCC4)CSC3=C2C#N)c1OC (stereo not drawn) | 6.2* | -0.67
Oc1ccccc1CN(Cc1ccccc1)Cc1ccccc1 | -0.68 | 0.39
O=C(c1ccco1)N1CCN(S(=O)(=O)c2ccc(F)cc2)CC1 | x | 17*
OCc1cnc(SCc2cccc(Cl)c2)n1Cc1ccc(F)cc1 | x | 0.56
CC(C)Nc1cc(N2CCCCC2)c2noc3c2c1C(=O)c1ccccc1-3 | -1.2 | 0.79
CCOC(=O)c1nn(-c2ccc(C)cc2)c(=O)c2c(N)scc12 | 18* | -5.5
CCOC(=O)c1c(N)sc(C)c1C | -0.25 | 0.93
Cc1cc(C)c(-c2c(NCC3CCCO3)c(=O)c2=O)cc1C (stereo not drawn) | x | 1
O=C(O)CCCC(=O)Nc1cccc2cccnc12 | -0.19 | 1.4
SMILES | CDC25B-CDK2 inh | TAR Tat displ
Cc1c(NC(=O)NCCCN2CCOCC2)sc2nc3n(c(=O)c12)CCC(C)CC3 (stereo not drawn) | 10* | 0.6
CCCn1cc(NC(=O)C2=CC(c3cccs3)=NS(=O)(=O)N2C)cn1 | -0.47 | 0.03
COCCN1CCn2c(nc3cc(Nc4nnc(C)c5ccccc45)ccc32)C1 | 14* | 1.6
COc1ccc(-c2nnc3[nH]c(=O)n(C)c(=O)c3n2)cc1OC | -2.7 | 8.2*
COc1ccc(CN2CSC3=C(C#N)C(c4cccs4)CC(=O)N3C2)cc1 (stereo not drawn) | 4* | -0.08
CCOC(=O)CSc1nnc(Cn2c(=O)sc3ccccc32)n1-c1ccccc1 | -1.6 | x
Cc1ccc2c(c1)Cc1c(nc(-c3ccccc3)nc1SCC(N)=O)O2 | -0.8 | 1.5
N#CC1=C2SCN(C3CCCCC3)CN2C(=O)CC1c1ccc(Cl)cc1 (stereo not drawn) | 0.07 | -2.2
CC(=O)c1ccc(NC(=S)NC(NC(=O)c2cccc(Cl)c2)C(Cl)(Cl)Cl)cc1 (stereo not drawn) | 3.2* | x
O=C1COc2cc(-c3c(N4CCCCC4)c(=O)c3=O)ccc2N1 | x | 1.4
Cc1cc2c3c([nH]c2cc1S(=O)(=O)Nc1cccnc1)CCCC3=O | x | 7.6*
Cn1c(SCC(=O)Nc2cccc(Cl)c2)nc2c(oc3ccccc32)c1=O | -1.9 | -0.17
Cc1ccc(CNC(=O)CC(C)CC2=NS(=O)(=O)c3ccccc3N2)o1 (stereo not drawn) | x | 0.5
COc1ccc(-c2noc(-c3nnn(-c4ccc(OC)cc4)c3N)n2)cc1 | x | 1
O=C(CSc1ncnc2c1sc1cccc(F)c12)NCc1ccco1 | x | 0.27
CC(C)OC(=O)Cn1c2ccccc2c2nc3ccccc3nc21 | -1.4 | 2.9
CCCN(CCS(=O)(=O)N1CCNCC1)S(=O)(=O)c1ccc(Cl)cc1 | x | 2.1
Fc1cccc(CN2CCN(C3CCN(Cc4ccccc4)CC3)CC2)c1 | -1 | x
C[C@](N)(Cc1ccc(O)c(O)c1)C(=O)O | 0.01 | 26*
Cc1cc(C)cc(NC(=O)CSCc2cc(=O)n3[nH]cnc3n2)c1 | x | 1.8
Cn1cnc2cc(Nc3nnc(-c4ccc(Cl)cc4)c4ccccc34)ccc21 | -0.73 | x
COc1ccc(C2CC(=O)N3CN(CCCc4ccccc4)CSC3=C2C#N)cc1OC (stereo not drawn) | 5.8* | 0.56
N#Cc1nc(/C=C/c2cccs2)oc1N1CCNCC1 | 9.3* | -1.5
Cc1nc(S(=O)(=O)Nc2ccc(Cl)cc2)cn1C | x | 2.1
OCCCNC(=S)Nc1ccc2nc(-c3ccccc3)c(-c3ccccc3)nc2c1 | 5.9* | x
SMILES | CDC25B-CDK2 inh | TAR Tat displ
COc1ccccc1N1CSC2=C(C#N)C(c3ccc(SC)cc3)CC(=O)N2C1 (stereo not drawn) | 4.6* | -1.4
O=C1CC(c2ccco2)Cc2[nH]c(=O)c(-c3nc(-c4ccc(Oc5ccccc5)cc4)cs3)cc21 (stereo not drawn) | 16 | 0.71
Cc1cccc(N2CSC3=C(C#N)C(c4ccc(C)o4)CC(=O)N3C2)c1 (stereo not drawn) | -0.48 | -1
CCOc1cc(C2CC(=O)Nc3nc(SC)[nH]c(=O)c32)ccc1O (stereo not drawn) | -2.5 | 1.8
CC(C)Cn1cc(NC(=O)NCCCN(C)c2ccccc2)c2ccccc2c1=O | 19* | -0.7
CC1CSc2ccc(S(=O)(=O)N(Cc3ccc(F)cc3)Cc3cccnc3)cc2NC1=O (stereo not drawn) | x | 2
COc1ccc(C2CC(=O)N3CN(CCc4ccccc4)CSC3=C2C#N)cc1OC (stereo not drawn) | -1.4 | 0.76
CCOC(=O)c1c(C)oc2ncnc(N(C)C3CCCCC3)c12 | x | -0.04
Cc1cc(NCc2ccccn2)n2nc(C(F)(F)F)c(-c3ccc(F)cc3)c2n1 | -2.7 | -0.04
Nc1n[nH]c2cc(=O)[nH]c(O)c12 | -0.59 | x
O=C(Cc1csc(NC(=O)NC2CCCCC2)n1)NCC1CCCCC1 | x | 2.3
CCOc1ccc(-c2[nH]nc3nc(-c4ccc(C(=O)OC)cc4)cc(C(=O)O)c23)cc1 | 0.02 | -0.11
NCCc1c(C(=O)O)[nH]c2ccc(S(N)(=O)=O)cc12 | 1.4 | x
COc1ccc(C2CC(=O)N3CN(c4ccc(F)cc4)CSC3=C2C#N)c(OC)c1 (stereo not drawn) | 4.4* | -2.1
COC(=O)c1cccc(NC(=O)Nc2ccccc2)c1 | -2 | x
N#Cc1nc(-c2ccc(S(=O)(=O)N3CCc4ccccc4C3)cc2)oc1NCCCn1ccnc1 | 11* | 2.7
O=C(Nc1ccc(-c2nc3ccccc3o2)cc1)C12CC3CC(CC(C3)C1)C2 | -2.8 | x
CCOc1ccc2ncc(S(=O)(=O)c3ccccc3)c(N3CCCCC3)c2c1 | -0.61 | -0.35
Cc1nn(CC(=O)N2CCCC2)c(C)c1S(=O)(=O)N1CCC(C(=O)N2CCOCC2)CC1 | x | 1.7
O=C(NCc1noc2ccccc12)Nc1nc2ccccc2s1 | x | 0.17
CCC(=O)N1CCc2cc(Br)cc(S(=O)(=O)NCCN3CCCCC3C)c21 (stereo not drawn) | 3.4 | x
COCCNC(=O)CCc1nc2sc3c(c2c(=O)[nH]1)CCCCC3 | x | 0.44
CCOC(=O)CN1CSC2=C(C#N)C(c3ccc(Cl)cc3)CC(=O)N2C1 (stereo not drawn) | 3.8* | 3.3
CC(=O)N1N=C(CSc2nnc(-c3ccccc3)n2-c2ccccc2)OC1c1ccc(C)o1 (stereo not drawn) | x | 0.39
CCCn1c2ccccc2n2c(C(=O)OC)c(C)nc12 | -1.9 | x
Cc1ccc(C2Nc3ccccc3NC3=C2C(=O)CC(c2cccs2)C3)cc1 (stereo not drawn) | -0.78 | 3.5

Screens from PubChem.
